Assay outcomes from PubChem BioAssay.
IL-1B inflam inh: blocks inflammasome-driven IL-1 beta release; THP-1 LPS/ATP IL-1B secretion, AlphaLISA, 16 h; hits give low values; activity change, % at 57.5 µM; 360,000 compounds, 4.7% hits; AID 743279; in the data active = activity change below about -50%; inconclusive = mostly about -30% to -49%
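THP-1 cells pretreated 1 hr with compounds (up to 57.5 uM final), then stimulated with LPS (250 ng/mL final) plus ATP (1.25 mM final); secreted IL-1B measured by AlphaLISA after 16 hr, decreased signal indicating inhibition.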
DT40 TDP1 no CPT: qHTS for Inhibitors of human tyrosyl-DNA phosphodiesterase 1 (TDP1): qHTS in cells in absence of CPT | Potency, µM (titrated, usually from 46.2 µM), for inactives: at the top dose activity change, negative = growth inhibition, most hits filed as inhibitors | 420,000 compounds, 15% hits | DT40 Tdp1-/- hTDP1 cells, no CPT, ATP luminescence, 48 h; also: potency is read from the fitted curve at half-maximal effect; nearly all actives have a fitted effect of over 55% in size
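Cells were dispensed at 400 per well, compounds added by pin tool, plates incubated ≥48 hr at 37 °C, then CellTiter-Glo added for 30 min at room temperature before luminescence reading. Line: DT40 Tdp1-/- complemented with hTDP1; camptothecin omitted.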
HT1080 IDH1KD tx: HT-1080 IDH1 knockdown cell toxicity (counter line). HT-1080 IDH1 knockdown viability, ATP luminescence, 48 h. Potency, µM (doses to about 46.1 µM), inactives show top-dose activity, negative = toxicity, most hits filed as cytotoxic. 360,000 compounds, 2% hits;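 also: potency is read from the fitted curve at half-maximal effect; 0% = DMSO wells and -100% = cell-free medium wells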
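Assay cells: HT-1080 with IDH1 knockdown, 750 per well, RPMI/5% FBS. Exposure: 48 h at 37 °C following 2 h pre-incubation. Read: CellTiter-Glo luminescence; fitted concentration-response, curve class assigned.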
DT40 TDP1 CPT: growth inhibition of DT40 Tdp1-/-;hTDP1 cells with camptothecin (screen for TDP1 inhibitors); Potency, µM (top dose mostly 46.2 µM), without a hit: top-dose activity change, negative = growth inhibition, actives largely listed as inhibitors; 420,000 compounds, 12% hits; chicken DT40 Tdp1-/-;hTDP1 cells + 20 nM CPT, ATP luminescence, 48 h; also: potency is read from the fitted curve at half-maximal effect; nearly all actives have a fitted effect of over 55% in size
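Cell growth measured by CellTiter-Glo luminescence after a minimum 48 h, 37 C compound exposure with 20 nM CPT in Tdp1-knockout DT40 cells stably expressing hTDP1, seeded 400/well; qHTS titration format.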
ALOX12 inh: inhibitors of human 12S-lipoxygenase ALOX12. P18054. purified 12hLO, xylenol orange hydroperoxide absorbance. Potency, µM (series often up to 108 µM), for inactives: at the highest dose activity change, negative = inhibition, actives largely listed as inhibitors. 580,000 compounds, 1.1% hits. AID 1671190; also: potency is read from the fitted curve at half-maximal effect
Target sequence (P18054 whole entry, looked up): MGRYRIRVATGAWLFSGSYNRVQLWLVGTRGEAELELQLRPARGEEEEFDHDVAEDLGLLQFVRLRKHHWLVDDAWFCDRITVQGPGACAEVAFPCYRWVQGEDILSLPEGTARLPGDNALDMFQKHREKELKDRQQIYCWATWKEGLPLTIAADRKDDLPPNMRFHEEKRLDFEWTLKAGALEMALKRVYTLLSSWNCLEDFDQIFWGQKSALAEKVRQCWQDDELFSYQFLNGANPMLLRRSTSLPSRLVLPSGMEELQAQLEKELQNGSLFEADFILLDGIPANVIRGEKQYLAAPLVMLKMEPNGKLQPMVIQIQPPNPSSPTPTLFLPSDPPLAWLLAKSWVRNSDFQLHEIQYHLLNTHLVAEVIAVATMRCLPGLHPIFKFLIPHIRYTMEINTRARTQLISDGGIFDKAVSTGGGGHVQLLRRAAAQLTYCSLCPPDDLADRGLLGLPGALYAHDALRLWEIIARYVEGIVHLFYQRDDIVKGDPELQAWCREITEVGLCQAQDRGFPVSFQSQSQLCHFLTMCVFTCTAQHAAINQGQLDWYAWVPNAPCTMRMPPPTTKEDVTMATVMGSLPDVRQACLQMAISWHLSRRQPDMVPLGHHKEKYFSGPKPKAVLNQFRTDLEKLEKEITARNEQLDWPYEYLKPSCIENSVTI
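Hydroperoxide product was detected by ferrous iron/xylenol orange as the 573 to 405 nm absorbance ratio. Arachidonic acid at 40 uM (final) was turned over for 30 min at room temperature by 150 nM human 12hLO, pH 7.0 Hepes buffer, after 15 min compound preincubation.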
HT1080NT lethal: kills 2HG-producing HT-1080-NT fibrosarcoma cells | HT-1080-NT fibrosarcoma viability, CellTiter-Glo ATP luminescence, 48 h | 360,000 compounds, 1.6% hits | AID 686970 | Potency, µM (highest dose often 46.1 µM), for the others: at the top dose activity, negative = less viability, hits mostly cytotoxic;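 also: NT is the 2HG producing partner of a matched IDH1 knockdown line; potency is read from the fitted curve at half-maximal effect; 0% = DMSO-treated cells and -100% = media-only wells without cells; nearly all actives have a fitted effect of over 55% in size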
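HT-1080-NT fibrosarcoma cells (2HG-overproducing), 750 cells/well in RPMI with 5% FBS, dosed after 2 h and incubated 48 h at 37C. CellTiter-Glo luminescence normalized to DMSO and no-cell wells; concentration-response curves fitted and classed.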
An asterisk follows results filed as active; [ ] = another dose, or the depositor's remark. Many of the other results were omitted from the sample, so hits are more common in it than they were. Unless noted, calls follow the shape of the dose curve; as a rule, active = well fitted curve in the direction sought with a large enough effect; inconclusive = small, poorly fitted or top-dose-only effect, or another doubt; inactive = no such curve, though single readings can be large; an effect the other way counts as inactive or inconclusive. Unless noted, % is scaled to controls: 0 for no effect and ±100 for the full control effect.

O=C(c1ccc(Cl)cc1)C1CCCN(Cc2ccc3ncccc3c2)C1 (configuration not stated) was read as IL-1B inflam inh -11, DT40 TDP1 no CPT 16µM*, HT1080 IDH1KD tx -28%, DT40 TDP1 CPT 15µM*, ALOX12 inh 13% and HT1080NT lethal -23%.
O=C(c1cccs1)N1CC(CO)C2(CCNCC2)C1 (configuration not stated) was read as ALOX12 inh 35%.
Cc1[nH]cnc1CN1C[C@H](c2ccc3c(c2)OCO3)[C@@H]2[C@H]1C1CCN2CC1 was read as ALOX12 inh -16%.
`Cc1ccc(S(=O)(=O)N2Cc3cc(N4CCOCC4)ccc3-n3nncc3C2)cc1` gave IL-1B inflam inh -13, DT40 TDP1 no CPT inconclusive, HT1080 IDH1KD tx 8%, DT40 TDP1 CPT -28%, ALOX12 inh 0% and HT1080NT lethal 7%.
CC1(O)CCC2C3CCC4=CC(=O)CC[C@]4(C)C3CC[C@@]21C (some centres not stated) was read as ALOX12 inh 34%.
`COc1ccc(CN2C[C@@H]3C[C@H]2C(=O)Nc2ccccc2O3)cn1` gave ALOX12 inh -2%[176 µM].
Screening Clc1ccc(Cn2ccnc2)cn1 returned IL-1B inflam inh 15, DT40 TDP1 no CPT 5%, HT1080 IDH1KD tx 6%, DT40 TDP1 CPT 24%, ALOX12 inh -22% and HT1080NT lethal -2%.
For CCCCOc1ccc(C(=O)NCCc2csc(-c3ccc(OC)cc3)n2)cc1 the results were DT40 TDP1 no CPT 4.1µM*, DT40 TDP1 CPT 4.6µM* and ALOX12 inh -30%.
For COc1ccccc1C1=NCC(=O)N(CC(=O)Nc2ccccc2)c2sc3c(c21)CCCC3 the results were ALOX12 inh 14%.
For Cc1cc(OCC(=O)N2CCC(C(=O)O)(c3ccccc3)CC2)c2c(C)cc(=O)oc2c1 the results were IL-1B inflam inh 2, DT40 TDP1 no CPT 21%, HT1080 IDH1KD tx -1%, DT40 TDP1 CPT -11%, ALOX12 inh 16% and HT1080NT lethal 0%.
`O=C(Cc1ccc(F)cc1Cl)N1C[C@H]2CC[C@@H]1CN(Cc1cccnc1)C2` gave ALOX12 inh 15%.
Screening CN(C)c1ccc(P(=O)(OC2CCCCC2)C(Nc2ccccc2)c2cccnc2)cc1 (configuration not stated) returned IL-1B inflam inh -52*, DT40 TDP1 no CPT 21µM*, HT1080 IDH1KD tx -19%, DT40 TDP1 CPT inconclusive, ALOX12 inh inconclusive and HT1080NT lethal -21%.
Cc1ccc(S(=O)(=O)CC(=O)c2cc(C)c(OC(=O)N(C)C)c(C)c2)cc1 was read as IL-1B inflam inh 3, DT40 TDP1 no CPT inconclusive, HT1080 IDH1KD tx -3%, DT40 TDP1 CPT inconclusive, ALOX12 inh 0% and HT1080NT lethal -9%.
COc1ccccc1Cc1c(-c2ccc(C)cc2)nc2cc(C)c(Br)c(C)n12 was read as IL-1B inflam inh 38, DT40 TDP1 no CPT 16µM*, HT1080 IDH1KD tx -18%, DT40 TDP1 CPT 21µM*, ALOX12 inh -13% and HT1080NT lethal -19%.
`CC1=CC(=C2C(=O)NC(=S)NC2=O)C=C(C(F)(F)F)N1Cc1ccccc1` gave IL-1B inflam inh 32, DT40 TDP1 no CPT 1.6µM*, HT1080 IDH1KD tx 1.6µM*, DT40 TDP1 CPT 1.6µM*, ALOX12 inh inconclusive and HT1080NT lethal 1.8µM*.
For O=C1NC(=O)N(CC2CCCO2)C(=O)/C1=C/c1cccs1 (configuration not stated) the results were IL-1B inflam inh 37, DT40 TDP1 no CPT inconclusive, HT1080 IDH1KD tx 3%, DT40 TDP1 CPT inconclusive, ALOX12 inh 0% and HT1080NT lethal 23%.
For S=P(NCCSCc1ccccc1)(N1CC1)N1CC1 the results were IL-1B inflam inh -21, DT40 TDP1 no CPT 7.3µM*, HT1080 IDH1KD tx -18%, DT40 TDP1 CPT 3.7µM*, ALOX12 inh -15% and HT1080NT lethal -10%.
Screening O=C(NCC(c1ccco1)N1CCCC1)c1cccc(S(=O)(=O)N2CCc3ccccc32)c1 (configuration not stated) returned IL-1B inflam inh -10, DT40 TDP1 no CPT 9.2µM*, HT1080 IDH1KD tx -24%, DT40 TDP1 CPT 18µM*, ALOX12 inh inconclusive and HT1080NT lethal -7%.
Screening CC(=O)OC1C(O)C2=C3C4(C)C1C(C)(C)C(=O)CC4C3(O)C(OC(C)=O)C1(CC1C)C2=O (configuration not stated) returned IL-1B inflam inh -121*, DT40 TDP1 no CPT 7.3µM*, HT1080 IDH1KD tx 13%, DT40 TDP1 CPT 5.8µM*, ALOX12 inh -27% and HT1080NT lethal -3%.
`N#C/C(=C\c1ccc(Cl)cc1)C(=O)Nc1ccc(Cl)cc1C(=O)c1ccccc1` gave ALOX12 inh -101%.
Screening CCOc1ccc(NC(=O)CN(c2ccc(Cl)cc2C)S(=O)(=O)c2ccccc2)cc1 returned DT40 TDP1 no CPT 10µM*, DT40 TDP1 CPT 8.2µM* and ALOX12 inh -1%.
For OC[C@@H](O)[C@H]1O[C@@H]2O[C@@H](C(Cl)(Cl)Cl)O[C@@H]2[C@H]1O the results were DT40 TDP1 no CPT -23% and DT40 TDP1 CPT 0%.
`CC(C)n1nc(-c2cc3cc(O)ccc3[nH]2)c2c(N)ncnc21` gave DT40 TDP1 no CPT 0.17µM*, DT40 TDP1 CPT 0.094µM* and ALOX12 inh -8%[22.9 µM].
`O=[N+]([O-])c1c(Cl)cccc1-c1c[nH]cc1Cl` gave DT40 TDP1 no CPT 15µM*, DT40 TDP1 CPT 21µM* and ALOX12 inh inconclusive.
For CN(C)[C@@H]1C(=O)C(C(N)=O)=C(O)[C@@]2(O)C(=O)C3=C(O)c4c(O)ccc(Cl)c4[C@@](C)(O)C3C[C@@H]12 (some centres not stated) the results were IL-1B inflam inh -12, DT40 TDP1 no CPT 23µM*, HT1080 IDH1KD tx inconclusive, DT40 TDP1 CPT inconclusive, ALOX12 inh -25% and HT1080NT lethal inconclusive.
COc1cc2c3cc1Oc1c(OC)c(OC)cc4c1[C@@H](Cc1ccc(O)c(c1)Oc1ccc(cc1)C[C@@H]3N(C)CC2)N(C)CC4 was read as DT40 TDP1 no CPT -22% and DT40 TDP1 CPT inconclusive.
`Cc1cccc(-n2c(/C=C/c3ccc([N+](=O)[O-])o3)nc3ccccc3c2=O)c1` gave IL-1B inflam inh -104*, DT40 TDP1 no CPT 4.6µM*, HT1080 IDH1KD tx inconclusive, DT40 TDP1 CPT 3.3µM*, ALOX12 inh -34% and HT1080NT lethal 5%.
COP(=O)(OC)C(Nc1ccccn1)c1ccccc1 (configuration not stated) was read as IL-1B inflam inh 13, DT40 TDP1 no CPT 0%, HT1080 IDH1KD tx 14%, DT40 TDP1 CPT -2%, ALOX12 inh -12% and HT1080NT lethal 7%.
